Values joined by “and” are separate entries in the source; they are usually repeats but may differ in a detail not shown here. Equal entries are not always repeated. Compounds without any hit were thinned out: in the full panel of roughly 83,000, 20% have a hit.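 A percent growth of 40 corresponds to 60% growth inhibition; 0 means no net growth; -100 means all cells died. Active threshold: below 10.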 More than one record can exist for a structure, and the calls need not agree. Active and inactive are the calls of the source.
What was measured:
Assay in all cases: NCI-60 one-dose screen, 48 h (100 = growth as untreated, 0 = no growth, -100 = all killed)
Conditions in all cases: 10 µM unless noted
SR leukemia = system: SR leukemia
RPMI-8226 leukemia = system: RPMI-8226 leukemia
OVCAR-8 ovarian = system: OVCAR-8 ovarian
OVCAR-5 ovarian = system: OVCAR-5 ovarian
OVCAR-4 ovarian = system: OVCAR-4 ovarian
SK-OV-3 ovarian = system: SK-OV-3 ovarian
IGROV1 ovarian = system: IGROV1 ovarian
OVCAR-3 ovarian = system: OVCAR-3 ovarian
HS 578T breast = system: HS 578T breast
NCI/ADR-RES ovarian = system: NCI/ADR-RES ovarian

Row | Structure (SMILES) | growth (SR leukemia) | growth (RPMI-8226 leukemia) | growth (OVCAR-8 ovarian) | growth (OVCAR-5 ovarian) | growth (OVCAR-4 ovarian) | growth (SK-OV-3 ovarian) | growth (IGROV1 ovarian) | growth (OVCAR-3 ovarian) | growth (HS 578T breast) | growth (NCI/ADR-RES ovarian)
1 | CCN(CC)CCC(CNc1ccnc2cc(Cl)ccc12)c1ccc(OC)cc1 (stereo not given) | -26% (active) and -16.4% (active) | 60.1% (inactive) and 39% (inactive) | 63.6% (inactive) and 46% (inactive) | 76.1% (inactive) and 89.4% (inactive) | 29.8% (inactive) and 47.4% (inactive) | 92.7% (inactive) and 78.5% (inactive) | 52.3% (inactive) and 38% (inactive) | 84.3% (inactive) and 80.9% (inactive) | 74% (inactive) | 76.7% (inactive) and 72.8% (inactive)
2 | S=C1SCN(Cc2ccccc2)CN1Cc1ccccc1 | 52.9% (inactive) | 17% (inactive) | 93.3% (inactive) | 93.2% (inactive) | 86.4% (inactive) | 103% (inactive) | 34.5% (inactive) | 32.4% (inactive) | 90.4% (inactive) | 73.6% (inactive)
3 | CCN(CC)C(=S)SSC(=S)N(CC)CC | 3.32% (active) and 89% (inactive) | 45.4% (inactive) and 110% (inactive) | 65.8% (inactive) and 89.4% (inactive) | 86% (inactive) and 100% (inactive) | 76.6% (inactive) and 94.6% (inactive) | 98.7% (inactive) and 102% (inactive) | 77.5% (inactive) and 113% (inactive) | 68.3% (inactive) and 108% (inactive) | 111% (inactive) | 84.1% (inactive) and 106% (inactive)
4 | Nc1ccccc1SC1CC(=O)N(c2cccc3ccccc23)C1=O (stereo not given) | 88% (inactive) | 86.3% (inactive) | 92.2% (inactive) | 101% (inactive) | 93.6% (inactive) | 88.6% (inactive) | 99.1% (inactive) | 101% (inactive) | 97.9% (inactive) | 96.1% (inactive)
5 | Cc1ccc(-c2noc(C)n2)cc1 | 90.7% (inactive) | 105% (inactive) | 101% (inactive) | 98.9% (inactive) | 118% (inactive) | 112% (inactive) | 102% (inactive) | 122% (inactive) | 107% (inactive) | 108% (inactive)
6 | OC(CSc1ccccc1)CN1CCN(c2cccc(Cl)c2)CC1 (stereo not given) | 87.2% (inactive) and 102% (inactive) | 92.9% (inactive) and 97.3% (inactive) | 98.9% (inactive) and 101% (inactive) | 105% (inactive) and 96.9% (inactive) | 97.1% (inactive) and 107% (inactive) | 105% (inactive) and 107% (inactive) | 105% (inactive) and 122% (inactive) | 120% (inactive) and 101% (inactive) | 118% (inactive) and 88.7% (inactive) | 99.6% (inactive) and 88.7% (inactive)
7 | O=C(O)CCCCc1ccc([N+](=O)[O-])cc1 | 105% (inactive) and 89.5% (inactive) | 95.4% (inactive) and 87.7% (inactive) | 114% (inactive) and 102% (inactive) | 116% (inactive) and 89.9% (inactive) | 101% (inactive) and 106% (inactive) | 109% (inactive) and 106% (inactive) | 98.1% (inactive) and 95.9% (inactive) | 106% (inactive) and 121% (inactive) | 127% (inactive) and 104% (inactive) | 101% (inactive) and 107% (inactive)
8 | CCOC(=O)C(C(=O)OCC)C(c1ccccc1)N1CCN(c2ccccc2)CC1 (stereo not given) | 97.9% (inactive) and 101% (inactive) | 102% (inactive) and 103% (inactive) | 101% (inactive) and 90.3% (inactive) | 112% (inactive) and 111% (inactive) | 102% (inactive) and 113% (inactive) | 115% (inactive) and 108% (inactive) | 107% (inactive) | 123% (inactive) and 120% (inactive) | 103% (inactive) and 104% (inactive) | 107% (inactive)
9 | Oc1ccccc1C=NCC1CCC(CN=Cc2ccccc2O)CC1 (stereo not given) | 69.4% (inactive) | 90.9% (inactive) | 79.9% (inactive) | 67.6% (inactive) | 116% (inactive) | 95% (inactive) | 68.1% (inactive) | 116% (inactive) | 114% (inactive) | 80.4% (inactive)
10 | OC1CCC(Oc2cccc3cnc(Nc4ccc5nc[nH]c5c4)nc23)CC1 (stereo not given) | -15.3% (active) and -4.18% (active) | -16.7% (active) and 55% (inactive) | 5.91% (active) and 52.6% (inactive) | 24.2% (inactive) and 41.7% (inactive) | 15.7% (inactive) and 73.9% (inactive) | 8.38% (active) and 57.4% (inactive) | 19.1% (inactive) and 52.3% (inactive) | 5.57% (active) and 53.7% (inactive) | -7.28% (active) and 15.8% (inactive) | 9.41% (active) and 83.2% (inactive)
11 | O=[N+]([O-])c1ccc(N/N=C\c2cc(Br)ccc2O)nc1 | 20.2% (inactive) and 3.08% (active) | 32.5% (inactive) and -9.9% (active) | 11.9% (inactive) and 3.96% (active) | 52% (inactive) and 54.4% (inactive) | 20.3% (inactive) and 7.71% (active) | 27.1% (inactive) and 27.7% (inactive) | 13.5% (inactive) and 8.02% (active) | 11.2% (inactive) and 24.5% (inactive) | 39.1% (inactive) and 61.4% (inactive) | 5.25% (active) and 6.08% (active)
12 | CC1CCCc2sc3nc(NNC(=O)c4cnccn4)n(-c4ccccc4)c(=O)c3c21 (stereo not given) | 1.65% (active) and 26.4% (inactive) | 24.4% (inactive) and 11.4% (inactive) | 12% (inactive) and 9.28% (active) | 29.6% (inactive) and 36.6% (inactive) | -3.93% (active) and -20.4% (active) | 17% (inactive) and -9.04% (active) | 16.9% (inactive) and 14.1% (inactive) | 0.919% (active) and -3.1% (active) | 49.1% (inactive) and 38.1% (inactive) | 3.02% (active) and 5.41% (active)
13 | Nc1cc2c(cc1N)-c1ccccc1C2 | 71.1% (inactive) and 90.7% (inactive) | 41.3% (inactive) and 61% (inactive) | 88.9% (inactive) and 89.5% (inactive) | 122% (inactive) and 109% (inactive) | 99.5% (inactive) and 107% (inactive) | 96.9% (inactive) and 95.1% (inactive) | 58.3% (inactive) and 79.2% (inactive) | 98.6% (inactive) and 97.7% (inactive) | 104% (inactive) | 89.4% (inactive) and 90.2% (inactive)
14 | COC(=O)/C=C/c1cc(O)c2c(c1)C(C(=O)OC)C(c1ccc(O)c(O)c1)O2 (stereo not given) | 5.46% (active) and 10.8% (inactive) | 36% (inactive) and 34.4% (inactive) | 13.3% (inactive) and 14.7% (inactive) | 69.3% (inactive) and 54.7% (inactive) | 52.9% (inactive) and 43.8% (inactive) | 43.1% (inactive) and 29.2% (inactive) | 44.6% (inactive) and 38.3% (inactive) | -1.91% (active) and 9.26% (active) | 33.2% (inactive) and 44.9% (inactive) | 18.3% (inactive) and 15.8% (inactive)
15 | O=C(Cc1cccc2ccccc12)N/N=C/c1ccc2c(c1)CCC2 | 23% (inactive) | 75.1% (inactive) | 72.3% (inactive) | 80.9% (inactive) | 104% (inactive) | 83.2% (inactive) | 47.8% (inactive) | 75.8% (inactive) | 85.3% (inactive) | 31% (inactive)
16 | Cc1cc(O)c(C(C)C)cc1S(=O)(=O)O (tested in a mixture with another compound) | 109% (inactive) and -17.3% (active) and 92.1% (inactive) | 88.4% (inactive) and -13.4% (active) and 99.5% (inactive) | 97.7% (inactive) and 13.6% (inactive) and 97.5% (inactive) | 80.8% (inactive) and 28.3% (inactive) and 101% (inactive) | 89.5% (inactive) and 100% (inactive) | 105% (inactive) and 5.41% (active) and 118% (inactive) | 102% (inactive) and -2.34% (active) and 93.9% (inactive) | 109% (inactive) and -20.4% (active) and 107% (inactive) | 95.3% (inactive) and -15.9% (active) and 103% (inactive) | 95.3% (inactive) and 2.8% (active) and 111% (inactive)
